ELG1 DNA repair: ELG1-dependent DNA repair inhibition; HEK293T ELG1-luciferase reporter, luminescence, 16 h; DNA damage induced by 5-fluorouridine; Potency, µM (doses to about 46.1 µM), usual class: inhibitors; hit rate 2.3% among 330,000; note: nearly all actives have a fitted effect of over 55% in size
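Overnight (16 hr) co-exposure of 2,000 cells/well to 5-fluorouridine and compound at 37 °C preceded detection. Luciferase was quantified via ONE-Glo luminescence; loss of signal denotes inhibition.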
DT40 TDP1 no CPT: qHTS for Inhibitors of human tyrosyl-DNA phosphodiesterase 1 (TDP1): qHTS in cells in absence of CPT; DT40 Tdp1-/- hTDP1 cells, no CPT, ATP luminescence, 48 h; Potency, µM (highest dose often 46.2 µM), usual class: inhibitors; hit rate 15% among 420,000; AID 686978, 2013; note: nearly all actives have a fitted effect of over 55% in size
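Luminescent ATP content (CellTiter-Glo) served as the growth readout. Knockout chicken DT40 cells expressing human TDP1 were exposed to compounds without camptothecin for a minimum 48 hr at 37 °C.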
VP16 counter: Gal4-VP16 reporter inhibition counter-screen; Potency, µM (series often up to 53.6 µM), most hits filed as inhibitors; Drosophila S2 Gal4-VP16 UAS-luciferase, luminescence, 20 h; hit rate 3.5% among 310,000; AID 2546;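 note: Gal4-VP16 expression switched on by copper sulfate through the metallothionein promoter; nearly all actives have a fitted effect of over 50% in size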
DT40 TDP1 CPT: growth inhibition of DT40 Tdp1-/-;hTDP1 cells with camptothecin (screen for TDP1 inhibitors); chicken DT40 Tdp1-/-;hTDP1 cells + 20 nM CPT, ATP luminescence, 48 h; Potency, µM (highest dose often 46.2 µM), actives largely listed as inhibitors; hit rate 12% among 420,000; AID 686979; note: nearly all actives have a fitted effect of over 55% in size
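Cell growth measured by CellTiter-Glo luminescence after a minimum 48 h, 37 C compound exposure with 20 nM CPT in Tdp1-knockout DT40 cells stably expressing hTDP1, seeded 400/well; qHTS titration format.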
IL1B secr inh: inflammasome signaling inhibition, IL-1 beta readout. THP-1 LPS/ATP IL-1B secretion, AlphaLISA, 16 h; hits give low values. activity change, % at 57.5 µM. hit rate 4.7% among 360,000. AID 743279; in the data active = activity change below about -50%; inconclusive = mostly about -30% to -49%
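Secreted IL-1B measured by AlphaLISA bead assay after 16 h compound exposure of THP-1 cells; compounds (final up to 57.5 uM) added 1 h before LPS (250 ng/mL) and ATP (1.25 mM) stimulation; lower signal means less secretion.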
RORg inh: inhibitors of mouse ROR gamma transcriptional activity; hit rate 5.4% among 310,000; AID 2551; P51450; Drosophila S2 Gal4-RORgamma UAS-luciferase reporter, 20 h; Potency, µM (series often up to 53.6 µM), usual class: inhibitors; note: nearly all actives have a fitted effect of over 60% in size
Target sequence (P51450 whole entry, looked up, the tested form may be a part): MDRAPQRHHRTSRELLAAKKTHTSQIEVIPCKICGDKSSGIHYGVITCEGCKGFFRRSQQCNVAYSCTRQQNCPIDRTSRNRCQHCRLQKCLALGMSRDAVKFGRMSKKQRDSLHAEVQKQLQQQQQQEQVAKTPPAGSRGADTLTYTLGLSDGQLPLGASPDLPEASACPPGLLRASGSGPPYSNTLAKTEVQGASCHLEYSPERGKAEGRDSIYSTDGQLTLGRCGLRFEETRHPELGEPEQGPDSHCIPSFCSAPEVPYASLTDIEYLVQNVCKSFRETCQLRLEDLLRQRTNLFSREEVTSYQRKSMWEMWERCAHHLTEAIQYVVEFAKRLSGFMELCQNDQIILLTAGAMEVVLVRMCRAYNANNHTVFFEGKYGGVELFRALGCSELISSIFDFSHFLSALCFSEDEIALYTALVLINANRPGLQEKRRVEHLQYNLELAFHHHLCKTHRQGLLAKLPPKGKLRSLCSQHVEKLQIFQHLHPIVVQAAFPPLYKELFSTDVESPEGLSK
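Drosophila Schneider cells stably carrying a metallothionein-driven Gal4 DBD–ROR gamma fusion and a UAS-Photinus luciferase reporter were exposed to compound for 1 hr, then induced with copper sulfate (700 uM final) for 20 hr at ambient temperature before luminescence reading.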
Numbers stand for hits; 0 = inactive; ? = inconclusive; - = no result given; [ ] = another dose, or the depositor's remark. Compounds with a hit are over-represented: about 21% of the library has one in this group of screens. Unless noted, calls come from the whole dose curve; as a rule, active = well fitted curve in the direction sought with a large enough effect; inconclusive = small, poorly fitted or top-dose-only effect, or another doubt; inactive = no such curve, though single readings can be large; an effect the other way counts as inactive or inconclusive.

SMILES	ELG1 DNA repair	DT40 TDP1 no CPT	VP16 counter	DT40 TDP1 CPT	IL1B secr inh	RORg inh
O=C(CCCn1c(SCC(=O)c2ccc(Cl)cc2)nc2ccccc2c1=O)NCc1ccco1	0	?	?	0	0	0
COc1cc(OC)cc(C(=O)Nc2c(F)cccc2F)c1	0	0	0	0	0	?
COc1ccc2c(c1)C(=O)N(c1ccc(C)cc1C)C(=O)C2	0	20.6µM	?	13µM	0	?
Cc1nn(-c2ccccc2)c2sc(C(=O)N(CC(=O)NC3CCCC3)Cc3ccco3)cc12	?	16µM	0	?	?	0
CCOC(=O)CCNC(=O)N1CCCC(Cc2ccccc2)(C(=O)OCC)C1 (stereo not drawn)	0	0	0	?	0	0
CCOc1ccc(NC(=O)N(Cc2cn(CC)c3ccccc23)C2CCCCCC2)cc1	-	21µM	-	9.2µM	-	-
COc1ccc(C2CC(c3ccc(Cl)cc3)=NN2C(C)=O)cc1 (stereo not drawn)	?	?	0	?	0	0
COc1ccc(NC(=O)CCNS(=O)(=O)c2ccc3c(c2)CC(C)N3C(C)=O)cc1 (stereo not drawn)	0	0	0	0	0	0
CC(NC(=O)c1c(O)nc2ccccn2c1=O)c1ccccc1 (stereo not drawn)	-	18.4µM	-	23.1µM	-	-
CC(=O)Nc1cccc(-c2ccnc3c2CC(C(=O)Nc2cccc(Oc4ccccc4)c2)O3)c1 (stereo not drawn)	-	?	-	?	0	-
COC(C[C@H]1O[C@H]1C(=O)[C@@H](C)OCc1ccccc1)OC	-	?	-	10µM	0	-
CCOc1ccc(NC(=O)c2cnn3c(C(F)F)cc(-c4ccc(C)cc4)nc23)cc1	-	0	-	0	-	-
COc1ccc(N2CCN(S(=O)(=O)c3ccc4c(c3)NC(=O)C(C)S4)CC2)cc1 (stereo not drawn)	0	?	?	?	0	?
CC(=O)NC(c1ccc(Cl)cc1)c1ccc2cccnc2c1O (stereo not drawn)	-	2.59µM	-	4.11µM	0	-
O=C1/C(=C/c2ccc([N+](=O)[O-])cc2)C=C(c2ccccc2)N1c1ccccc1	0	?	0	?	0	0
O=C(CCOc1ccccc1)N(Cc1cccnc1)c1nc2c(F)cccc2s1	-	7.3µM	-	13µM	-	-
Cc1cccc(/C=N/NC(=O)c2cc3c(s2)-c2ccccc2CC3)c1	?	14.6µM	0	16.4µM	0	0
Cc1ccc(C)c(NC(=O)c2ccccn2)c1	?	0	0	?	0	0
NC(N)=NCCC[C@H](NC(=O)c1ccccc1)C(=O)Nc1ccc([N+](=O)[O-])cc1	-	-	0	-	-	0
Cc1ccc(C2Cc3cc(O)c(O)cc3CN2)cc1 (stereo not drawn)	-	16µM	-	15µM	0	-
COc1ccc([N+](=O)[O-])c(C=CC(=O)c2ccccn2)c1	-	2.3µM	-	5.2µM	-105	-
Cc1cc(C)c2oc(-c3cccc(NC(=O)c4ccco4)c3)nc2c1	-	0	-	?	-	-
CC(=O)Nc1ccccc1NC(=O)C/C(C)=N/NC(=O)c1cccnc1	0	0	0	0	0	0
Cc1nc2c3ccccc3nc(NNC(=O)CCC(=O)N3CCN(c4ccccc4)CC3)n2n1	0	?	0	?	0	0
O=C(NCc1ccco1)c1ccc2c(c1)N(Cc1ccc(Cl)cc1)CCS2	?	?	0	?	-60.2	0
SMILES	ELG1 DNA repair	DT40 TDP1 no CPT	VP16 counter	DT40 TDP1 CPT	IL1B secr inh	RORg inh
CC(C)(C)c1ccc(S(=O)(=O)N2CCN(CC(O)CN3CCOCC3)CC2)cc1 (stereo not drawn)	0	0	-	0	0	-
CC(C)S(=O)(=O)N1CCCC(c2cc(C(=O)NCc3cccnc3)no2)C1 (stereo not drawn)	-	0	-	0	0	-
O=C(c1cccnc1)N1CCCC(Nc2ccc(F)cc2)C1 (stereo not drawn)	0	0	0	0	0	0
O=C(CCc1ccccc1)NCc1ccc2c(c1)CCN2C(=O)c1ccc(Cl)cc1	-	0	-	0	-	-
O=C(NNc1ccccc1)Nc1cc(Cl)ccc1Cl	-	0	-	0	-97	-
COc1ccc(NC(=O)c2oc3ccccc3c2NC(=O)C2CC2)cc1	0	?	0	?	?	0
CC(C)(C)OC(=O)NCCCCCNC(=O)c1nc[nH]c1C(=O)N1CCc2ccccc2C1	16µM	?	-	?	0	-
